Measurements from publication PMC7862700, “An all-to-all approach to the identification of sequence-specific readers for epigenetic DNA modifications on cytosine”.

How the values were obtained:
Test in all cases: DAPPL (digital affinity profiling via proximity ligation, sequencing); 10 mM Tris-HCl pH 7.5, 50 mM NaCl, 1 mM DTT, 4% glycerol, room temperature, 30 min; GST-TFs on glutathione beads, 16-mer random dsDNA library, 0.1% formaldehyde crosslink after washing; high values mean tight binding
Details in all cases: protein: recombinant; tags: N-terminal GST; dsDNA, one strand shown
ETV3L = biological target: T1, ETV3L (Homo sapiens, UniProt Q6ZN32 1-361)
T1 sequence: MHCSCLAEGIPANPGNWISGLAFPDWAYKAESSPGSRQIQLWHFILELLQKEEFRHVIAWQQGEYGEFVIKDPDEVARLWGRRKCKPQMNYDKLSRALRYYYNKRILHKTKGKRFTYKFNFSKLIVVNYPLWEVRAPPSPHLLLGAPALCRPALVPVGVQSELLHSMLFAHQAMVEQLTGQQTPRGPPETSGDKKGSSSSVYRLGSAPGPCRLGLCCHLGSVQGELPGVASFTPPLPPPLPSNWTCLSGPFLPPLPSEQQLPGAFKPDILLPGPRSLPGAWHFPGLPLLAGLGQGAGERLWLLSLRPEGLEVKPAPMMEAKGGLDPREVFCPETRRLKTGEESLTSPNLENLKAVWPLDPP
Outline: (§1)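 Pools were built from human transcription factors expressed in yeast as GST fusions, captured on glutathione beads and DNA-barcoded, along with a tag-only sample. Incubation with 200 nmole of a 16-mer random double-stranded DNA library lasted 30 min at room temperature in Tris/NaCl/DTT/glycerol buffer, and was followed by washing, 0.1% formaldehyde crosslinking, proximity ligation, PCR amplification and Illumina NextSeq500 sequencing. Binding signal is the quotient of each hexamer's read frequency for a factor and its frequency for the tag-only sample.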

ETS2 = biological target: T2, ETS2 (Homo sapiens, UniProt P15036 1-469)
T2 sequence: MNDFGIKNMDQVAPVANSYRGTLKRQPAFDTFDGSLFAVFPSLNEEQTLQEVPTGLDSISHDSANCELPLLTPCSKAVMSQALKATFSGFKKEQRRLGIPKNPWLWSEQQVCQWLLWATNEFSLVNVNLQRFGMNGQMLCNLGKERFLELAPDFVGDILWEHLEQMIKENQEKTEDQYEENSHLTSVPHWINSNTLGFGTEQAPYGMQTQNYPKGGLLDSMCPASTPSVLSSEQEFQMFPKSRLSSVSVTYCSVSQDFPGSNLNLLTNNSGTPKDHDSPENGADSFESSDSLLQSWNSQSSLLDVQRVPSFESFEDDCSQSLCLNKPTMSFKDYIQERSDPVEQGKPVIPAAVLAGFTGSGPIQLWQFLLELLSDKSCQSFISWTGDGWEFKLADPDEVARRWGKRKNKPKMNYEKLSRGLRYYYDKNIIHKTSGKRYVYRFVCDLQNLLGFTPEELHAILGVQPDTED
Outline: as §1

SPDEF = biological target: T3, SPDEF (Homo sapiens, UniProt O95238 1-335)
T3 sequence: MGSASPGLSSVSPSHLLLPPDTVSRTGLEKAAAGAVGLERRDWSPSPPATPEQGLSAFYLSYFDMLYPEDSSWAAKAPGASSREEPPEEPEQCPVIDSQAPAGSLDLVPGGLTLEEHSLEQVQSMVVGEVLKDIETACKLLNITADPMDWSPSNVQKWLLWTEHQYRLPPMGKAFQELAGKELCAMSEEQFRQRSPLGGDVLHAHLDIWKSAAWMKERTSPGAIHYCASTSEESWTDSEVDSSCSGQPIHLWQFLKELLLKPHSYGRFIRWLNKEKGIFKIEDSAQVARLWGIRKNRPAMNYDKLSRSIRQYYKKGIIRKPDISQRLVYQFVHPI
Outline: as §1

ETV7 = biological target: T4, ETV7 (Homo sapiens, UniProt Q9Y603 1-341)
T4 sequence: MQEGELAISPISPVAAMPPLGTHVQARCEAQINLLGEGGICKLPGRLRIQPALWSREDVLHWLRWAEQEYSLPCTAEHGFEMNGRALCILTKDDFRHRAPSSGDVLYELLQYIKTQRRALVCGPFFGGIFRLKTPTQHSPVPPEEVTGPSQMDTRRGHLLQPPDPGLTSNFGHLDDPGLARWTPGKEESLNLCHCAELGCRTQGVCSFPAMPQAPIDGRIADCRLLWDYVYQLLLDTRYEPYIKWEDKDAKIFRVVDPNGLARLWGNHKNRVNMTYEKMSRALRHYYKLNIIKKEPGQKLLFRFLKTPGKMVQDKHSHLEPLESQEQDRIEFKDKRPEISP
Outline: as §1

ETV3 = biological target: T5, ETV3 (Homo sapiens, UniProt P41162-2 1-143)
T5 sequence: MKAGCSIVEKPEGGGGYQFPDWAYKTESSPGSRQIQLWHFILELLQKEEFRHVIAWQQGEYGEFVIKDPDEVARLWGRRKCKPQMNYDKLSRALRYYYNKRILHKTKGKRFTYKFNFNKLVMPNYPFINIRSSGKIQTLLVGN
Outline: as §1

ETV6 = ETV6 (Homo sapiens, UniProt P41212 1-452)
Outline: as §1

ELF5 = biological target: T6, ELF5 (Homo sapiens, UniProt Q9UKW6-2 1-255)
T6 sequence: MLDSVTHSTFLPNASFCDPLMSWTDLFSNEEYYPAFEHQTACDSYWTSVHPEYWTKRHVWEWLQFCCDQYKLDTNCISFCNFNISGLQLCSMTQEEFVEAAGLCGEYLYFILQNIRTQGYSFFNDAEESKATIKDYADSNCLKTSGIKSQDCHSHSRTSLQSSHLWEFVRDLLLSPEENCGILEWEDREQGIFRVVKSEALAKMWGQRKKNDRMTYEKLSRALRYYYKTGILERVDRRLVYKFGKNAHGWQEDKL
Outline: as §1

ERF = biological target: T7, ERF (Homo sapiens, UniProt P50548 1-548)
T7 sequence: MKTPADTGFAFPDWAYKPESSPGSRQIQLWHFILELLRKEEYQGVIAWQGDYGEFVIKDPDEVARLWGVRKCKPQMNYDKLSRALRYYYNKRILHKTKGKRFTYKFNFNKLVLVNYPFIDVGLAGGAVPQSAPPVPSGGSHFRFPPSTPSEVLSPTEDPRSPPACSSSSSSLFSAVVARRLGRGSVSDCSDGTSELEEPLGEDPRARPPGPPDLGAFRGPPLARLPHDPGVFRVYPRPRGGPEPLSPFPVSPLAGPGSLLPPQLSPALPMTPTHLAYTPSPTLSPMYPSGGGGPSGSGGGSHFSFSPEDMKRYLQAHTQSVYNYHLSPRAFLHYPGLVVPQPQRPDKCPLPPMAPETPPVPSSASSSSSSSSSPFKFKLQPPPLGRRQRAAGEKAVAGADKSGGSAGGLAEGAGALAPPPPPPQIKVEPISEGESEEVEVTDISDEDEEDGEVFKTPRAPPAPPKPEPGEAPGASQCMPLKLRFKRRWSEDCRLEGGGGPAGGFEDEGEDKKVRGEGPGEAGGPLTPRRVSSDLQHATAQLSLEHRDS
Outline: as §1

Chain of ETV6 (P41212 whole entry): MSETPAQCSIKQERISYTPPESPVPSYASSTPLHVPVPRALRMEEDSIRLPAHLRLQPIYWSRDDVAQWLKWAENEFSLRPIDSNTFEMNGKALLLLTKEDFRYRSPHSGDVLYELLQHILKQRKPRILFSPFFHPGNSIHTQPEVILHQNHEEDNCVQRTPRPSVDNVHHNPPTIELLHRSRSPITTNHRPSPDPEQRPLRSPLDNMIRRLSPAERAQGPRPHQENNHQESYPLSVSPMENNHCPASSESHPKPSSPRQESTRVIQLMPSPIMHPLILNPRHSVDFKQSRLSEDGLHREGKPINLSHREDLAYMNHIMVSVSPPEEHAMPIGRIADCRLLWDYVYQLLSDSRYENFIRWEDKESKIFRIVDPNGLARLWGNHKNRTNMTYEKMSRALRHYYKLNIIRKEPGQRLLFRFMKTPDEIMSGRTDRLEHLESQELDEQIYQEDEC

Sequence	binding signal (ETV3L)	binding signal (ETS2)	binding signal (SPDEF)	binding signal (ETV7)	binding signal (ETV3)	binding signal (ETV6)	binding signal (ELF5)	binding signal (ERF)
TGCCGA	1.14 fold enrichment (6-mer frequency, TF over GST control)	1.08 fold enrichment (6-mer frequency, TF over GST control)	1.05 fold enrichment (6-mer frequency, TF over GST control)	1.15 fold enrichment (6-mer frequency, TF over GST control)	1.22 fold enrichment (6-mer frequency, TF over GST control)	1.28 fold enrichment (6-mer frequency, TF over GST control)		
AAAAGT	1.08 fold enrichment (6-mer frequency, TF over GST control)	1.07 fold enrichment (6-mer frequency, TF over GST control)	1.12 fold enrichment (6-mer frequency, TF over GST control)	1.16 fold enrichment (6-mer frequency, TF over GST control)	1.07 fold enrichment (6-mer frequency, TF over GST control)	1.06 fold enrichment (6-mer frequency, TF over GST control)	1.08 fold enrichment (6-mer frequency, TF over GST control)	
GTTAAT	1.11 fold enrichment (6-mer frequency, TF over GST control)	1.08 fold enrichment (6-mer frequency, TF over GST control)	1.09 fold enrichment (6-mer frequency, TF over GST control)	1.07 fold enrichment (6-mer frequency, TF over GST control)	1.1 fold enrichment (6-mer frequency, TF over GST control)	1.06 fold enrichment (6-mer frequency, TF over GST control)	1.1 fold enrichment (6-mer frequency, TF over GST control)	
TTATTA	1.11 fold enrichment (6-mer frequency, TF over GST control)	1.07 fold enrichment (6-mer frequency, TF over GST control)	1.12 fold enrichment (6-mer frequency, TF over GST control)	1.11 fold enrichment (6-mer frequency, TF over GST control)	1.14 fold enrichment (6-mer frequency, TF over GST control)	1.13 fold enrichment (6-mer frequency, TF over GST control)	1.13 fold enrichment (6-mer frequency, TF over GST control)	
TAGTCC	1.12 fold enrichment (6-mer frequency, TF over GST control)	1.06 fold enrichment (6-mer frequency, TF over GST control)	1.2 fold enrichment (6-mer frequency, TF over GST control)	1.13 fold enrichment (6-mer frequency, TF over GST control)		1.14 fold enrichment (6-mer frequency, TF over GST control)	1.06 fold enrichment (6-mer frequency, TF over GST control)	
TGGCCC	1.07 fold enrichment (6-mer frequency, TF over GST control)	1.12 fold enrichment (6-mer frequency, TF over GST control)	1.03 fold enrichment (6-mer frequency, TF over GST control)	1.01 fold enrichment (6-mer frequency, TF over GST control)	1.03 fold enrichment (6-mer frequency, TF over GST control)	1.06 fold enrichment (6-mer frequency, TF over GST control)	1.02 fold enrichment (6-mer frequency, TF over GST control)	
CAGATT		1.02 fold enrichment (6-mer frequency, TF over GST control)			1.03 fold enrichment (6-mer frequency, TF over GST control)	1.02 fold enrichment (6-mer frequency, TF over GST control)		
TCATGA	1.03 fold enrichment (6-mer frequency, TF over GST control)	1.04 fold enrichment (6-mer frequency, TF over GST control)		1 fold enrichment (6-mer frequency, TF over GST control)	1.06 fold enrichment (6-mer frequency, TF over GST control)		1.05 fold enrichment (6-mer frequency, TF over GST control)	
AATGGA	1.08 fold enrichment (6-mer frequency, TF over GST control)	1.09 fold enrichment (6-mer frequency, TF over GST control)		1.03 fold enrichment (6-mer frequency, TF over GST control)		1.12 fold enrichment (6-mer frequency, TF over GST control)		
AGCATC	1.02 fold enrichment (6-mer frequency, TF over GST control)	1.09 fold enrichment (6-mer frequency, TF over GST control)	1.27 fold enrichment (6-mer frequency, TF over GST control)		1.07 fold enrichment (6-mer frequency, TF over GST control)	1.03 fold enrichment (6-mer frequency, TF over GST control)	1.08 fold enrichment (6-mer frequency, TF over GST control)	
ATCAGC		1.09 fold enrichment (6-mer frequency, TF over GST control)				1.01 fold enrichment (6-mer frequency, TF over GST control)		
TGGGTT	1.17 fold enrichment (6-mer frequency, TF over GST control)	1.06 fold enrichment (6-mer frequency, TF over GST control)	1.05 fold enrichment (6-mer frequency, TF over GST control)		1.02 fold enrichment (6-mer frequency, TF over GST control)	1 fold enrichment (6-mer frequency, TF over GST control)	1.01 fold enrichment (6-mer frequency, TF over GST control)	
ATAGGT	1.05 fold enrichment (6-mer frequency, TF over GST control)		1.05 fold enrichment (6-mer frequency, TF over GST control)	1.17 fold enrichment (6-mer frequency, TF over GST control)	1.06 fold enrichment (6-mer frequency, TF over GST control)			
CCTGGG	1.22 fold enrichment (6-mer frequency, TF over GST control)	1.14 fold enrichment (6-mer frequency, TF over GST control)	1.11 fold enrichment (6-mer frequency, TF over GST control)	1.39 fold enrichment (6-mer frequency, TF over GST control)	1.08 fold enrichment (6-mer frequency, TF over GST control)	1.1 fold enrichment (6-mer frequency, TF over GST control)	1.17 fold enrichment (6-mer frequency, TF over GST control)	
AAGGCT	1.02 fold enrichment (6-mer frequency, TF over GST control)		1.04 fold enrichment (6-mer frequency, TF over GST control)	1.06 fold enrichment (6-mer frequency, TF over GST control)	1.04 fold enrichment (6-mer frequency, TF over GST control)	1.02 fold enrichment (6-mer frequency, TF over GST control)	1.06 fold enrichment (6-mer frequency, TF over GST control)	
AACGTT	1.11 fold enrichment (6-mer frequency, TF over GST control)	1.17 fold enrichment (6-mer frequency, TF over GST control)	1.12 fold enrichment (6-mer frequency, TF over GST control)	1.1 fold enrichment (6-mer frequency, TF over GST control)	1.11 fold enrichment (6-mer frequency, TF over GST control)	1.19 fold enrichment (6-mer frequency, TF over GST control)	1.16 fold enrichment (6-mer frequency, TF over GST control)	
TGGATT	1.05 fold enrichment (6-mer frequency, TF over GST control)	1.03 fold enrichment (6-mer frequency, TF over GST control)		1.04 fold enrichment (6-mer frequency, TF over GST control)		1.02 fold enrichment (6-mer frequency, TF over GST control)		
TGAGCT						1.05 fold enrichment (6-mer frequency, TF over GST control)		1.05 fold enrichment (6-mer frequency, TF over GST control)
